Laboratory results from PubChem BioAssay.
Results filed as inconclusive are left out. Activity calls are given as the source filed them. Unless noted, no stated cut-off is given here; in the data, active means inhibition above about 30%; inactive means the rest.

Columns and labels:
[1] = Her2 expression decrease, cell viability multiplex – SKBR3 breast tumor cells, AlphaScreen, ATP viability, primary screen (AID 461;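 active means Her2 level under about 52% in both replicate screens, with viability over 70% of control, limit read from the data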;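 on Her2 level: lower value means less Her2 protein in the cells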;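 on viability: percent of carrier control wells set as 100% viability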); settings: SKBR3 Her2 protein level, 18-24 h, measured here: SKBR3 viability, ATP luminescence, at 10 µM
[2] = target: Receptor tyrosine-protein kinase erbB-2 (Homo sapiens) (UniProt P04626); assay: as above; settings: 18-24 h, at 10 µM, stronger effect = lower value
Receptor tyrosine-protein kinase erbB-2 (Homo sapiens), sequence (P04626 whole entry, looked up): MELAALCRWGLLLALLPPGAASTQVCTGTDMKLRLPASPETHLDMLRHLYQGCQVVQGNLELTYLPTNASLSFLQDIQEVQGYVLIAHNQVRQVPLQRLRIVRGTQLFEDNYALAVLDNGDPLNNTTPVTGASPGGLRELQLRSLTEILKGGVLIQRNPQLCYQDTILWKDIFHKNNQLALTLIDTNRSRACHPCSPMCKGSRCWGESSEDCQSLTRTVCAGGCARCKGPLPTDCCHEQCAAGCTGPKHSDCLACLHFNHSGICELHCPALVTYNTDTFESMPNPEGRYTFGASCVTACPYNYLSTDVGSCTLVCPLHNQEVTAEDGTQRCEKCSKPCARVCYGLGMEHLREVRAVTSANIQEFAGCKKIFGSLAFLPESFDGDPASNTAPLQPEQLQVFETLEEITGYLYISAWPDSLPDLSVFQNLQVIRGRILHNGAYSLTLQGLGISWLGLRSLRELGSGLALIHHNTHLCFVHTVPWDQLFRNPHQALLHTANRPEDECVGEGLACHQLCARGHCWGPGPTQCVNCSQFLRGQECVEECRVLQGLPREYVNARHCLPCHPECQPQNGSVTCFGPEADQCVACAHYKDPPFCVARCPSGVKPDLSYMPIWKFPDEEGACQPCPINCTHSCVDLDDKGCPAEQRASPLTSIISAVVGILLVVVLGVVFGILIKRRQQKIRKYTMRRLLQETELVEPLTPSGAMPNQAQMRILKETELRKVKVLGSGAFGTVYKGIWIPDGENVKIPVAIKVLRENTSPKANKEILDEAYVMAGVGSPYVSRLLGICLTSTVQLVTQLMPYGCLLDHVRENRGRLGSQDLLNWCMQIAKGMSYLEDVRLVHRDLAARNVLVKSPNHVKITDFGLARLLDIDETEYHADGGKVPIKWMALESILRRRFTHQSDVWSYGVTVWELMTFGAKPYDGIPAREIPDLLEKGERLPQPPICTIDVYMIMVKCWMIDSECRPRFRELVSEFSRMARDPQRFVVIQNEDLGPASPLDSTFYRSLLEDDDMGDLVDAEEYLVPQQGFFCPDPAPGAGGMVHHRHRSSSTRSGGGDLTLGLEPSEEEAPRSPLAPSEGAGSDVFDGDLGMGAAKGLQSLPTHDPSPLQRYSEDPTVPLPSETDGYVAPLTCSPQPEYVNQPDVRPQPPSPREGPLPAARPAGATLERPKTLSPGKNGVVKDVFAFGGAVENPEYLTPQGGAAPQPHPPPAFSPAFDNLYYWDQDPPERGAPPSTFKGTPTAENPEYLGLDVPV

[3] = reduced viability of SK-BR-3 breast cancer cells – cell-based, 24 h, human, pilot screen (AID 572;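 active means viability at or below 10% of carrier control in both of two separate runs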;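 further: compound exposure lasted between 18 and 24 h rather than exactly 24 h; 100% = carrier-treated control wells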); settings: SK-BR-3 viability, CellTiter-Glo luminescence, at 10 µM, stronger effect = lower value
[4] = HUVEC growth inhibition – cell-based, human, primary screen (AID 575;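 active means viability at or below 30% in both replicate assays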;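 further: 100% = median of untreated cell wells with 0.1% DMSO on each plate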); settings: HUVEC proliferation, CellTiter-Glo luminescence, 72 h; at 10 µM; stronger effect = lower value
[5] = H69AR cell proliferation blockers – human, duplicate replicates, primary screen (AID 580;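 active means viability at or under a set limit in both replicates, limit being median viability minus 3 SD, cut at about 48% in these data, passing the limit was not always enough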;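 further: 100% = mean luminescence of untreated wells and 0% = no signal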); settings: H69AR lung tumor cells viability, ATP luminescence, 72 h; at 10 µM; stronger effect = lower value
[6] = MRP1 drug-resistance reversers in H69AR cells – cell-based, doxorubicin co-treatment, pilot screen (AID 601;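 active means viability loss from added drug above about 55%, and viability with drug at most 40%, in both replicates, limit read from the data, passing the limit was not always enough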); settings: CellTiter-Glo, 72 h, at 10 µM; for differential viability (reversal): stronger effect = higher value
[7] = yeast transport mutant growth inhibition pilot in 384-well plates, post-Golgi transport modulator project (AID 636; in the data active means inhibition above about 31%); settings: absorbance 615 nm, about 18 h, stronger effect = higher value
[8] = growth suppression of yeast trafficking mutant, preliminary HTS, modulators of trafficking downstream of Golgi apparatus project, 1536-format plate, OD 615 nm (AID 637); settings: yeast transport mutant growth, absorbance 615 nm, 18 h; stronger effect = higher value
[9] = S. cerevisiae growth inhibition in permissive medium (OD615), pilot counter-assay for S. cerevisiae lifespan shortening project, permissive growth control (AID 705;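 active means growth inhibition above 25% in both replicates, a cutoff set 3 SD above the mean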); settings: OD615, 24 h, at 10 µM, stronger effect = higher value
[10] = S. cerevisiae growth inhibition in restrictive medium, OD615, pilot screen, restrictive growth control, yeast lifespan reduction project (AID 706;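 active means growth inhibition above a set limit, 3 SD over mean compound inhibition, in both replicates, cut at about 43% in these data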;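 further: modified DeaD lifespan yeast strain shifted to restrictive glucose medium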); settings: OD615, 48 h, at 10 µM, stronger effect = higher value
[11] = doxorubicin toxicity protection in MRP-1 cells – H69AR cells, CellTiter-Glo, duplicate, MRP-1 activator project, pilot screen (AID 807;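 active means viability increase at or above a cutoff of the median across tested compounds plus 3 SD, cut at about 8.5% in these data, passing the limit was not always enough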;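 further: compound pretreatment 18-22 h then 72 h combined with doxorubicin; 0% = doxorubicin alone and 100% = vehicle without doxorubicin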); settings: H69AR viability with doxorubicin, CellTiter-Glo luminescence; at 10 µM; stronger effect = higher value
[12] = viability of HCT116 without oncogenic beta-catenin – human colon tumor cells, pilot screen (AID 823;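 active means cell viability at or below a set limit in both duplicate runs, the limit being the all-compound median minus 4 SD, cut at about 23% in these data, passing the limit was not always enough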;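 further: 0% = wells killed by 20 µM Hyamine and 100% = untreated DMSO cell wells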); settings: HCT116 beta-catenin knockout viability, CellTiter-Glo, 60 h; at 10 µM; stronger effect = lower value
[13] = viability of PTEN-null HCT116 cells – cell-based, HCT116 clonal line, CellTiter-Glo, pilot screen (AID 824;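 active means viability at or below 27.92% in each of two runs, the all-compound median minus 4 SD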;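 further: 0% = 20 µM Hyamine control and 100% = vehicle cell control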); settings: HCT116 PTEN-deleted viability, 60 h, at 10 µM, stronger effect = lower value
[14] = RAM pathway blockade in budding yeast – dse1pr::URA3 reporter, 5-FOA selection, pilot screen (AID 869;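 active means inhibition over a set limit, the all-compound mean plus 3 SD, in both replicate runs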;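 further: 0% = DMSO wells with no growth and 100% = 10 µM 1-NA-PP1 with full growth; RAM network block rescues cells from 5-FOA so hits raise OD615 growth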); settings: S. cerevisiae dse1pr::URA3 5-FOA growth, OD615, 2 d; at 10 µM; stronger effect = higher value; strain carries analog-sensitive mutant Cbk1 kinase
[15] = RAM signaling pathway blockade in yeast – S. cerevisiae, Pdr1DBD-CYC8 efflux-inhibited sensitized strain, primary screen (AID 1298;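 active means RAM network inhibition above 8.4% in each of two replicates, 3 SD over the compound average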;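 further: 0% = DMSO untreated cells without growth and 100% = 10 µM 1-NA-PP1 full growth; higher means more yeast growth rescued from 5-FOA killing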); settings: S. cerevisiae cbk1-as DSE1-URA3 strain, 5-FOA growth OD615, 2 d; at 50 µM; stronger effect = higher value
[16] = H69AR cells + 2 uM doxorubicin, measured here: viability with 2 uM doxorubicin, stronger effect = lower value
[17] = H69AR cells, compound alone cytotoxicity

Compound	viability [1] [%]	Her2 level [2]	viability [3]	viability [4]	viability [5]	differential viability (reversal) ([6]; H69AR cells + 2 uM doxorubicin)	viability [6, 16] [%]	viability [6, 17] [%]	inhibition [7]	inhibition [8]	growth inhibition [9]	growth inhibition [10]	viability increase [11]	viability [12]	viability [13]	inhibition [14]	RAM network inhibition [15]
CCOC(=O)CN1CC23C=CC(O2)C(C(=O)Nc2ccc(C(C)=O)cc2)C3C1=O (stereo not given)	87	101% (inactive)	87% (inactive)	101% (inactive)	96.4% (inactive)	2.38% (inactive)	94	96.4	-1.07% (inactive)	2.67% (inactive)	-5.7% (inactive)	2.56% (inactive)	-1.78% (inactive)	102% (inactive)	94.2% (inactive)	1.26% (inactive)	1.41% (inactive)
O=C(c1cnc2n(c1=O)CCS2)N(C1CCCCC1)C1CCCCC1	87	84% (inactive)	87% (inactive)	106% (inactive)	102% (inactive)	5.03% (inactive)	97.4	102	-4.53% (inactive)	-1% (inactive)	2.67% (inactive)	-18.9% (inactive)	-2.34% (inactive)	101% (inactive)	92.3% (inactive)	1.71% (inactive)	2.61% (inactive)
COc1ccc(N2CCN(C(=O)c3c(-c4ccccc4)noc3C)CC2)cc1	91.5	108% (inactive)	91.5% (inactive)	94.4% (inactive)	88.1% (inactive)	-4.69% (inactive)	92.8	88.1	0.51% (inactive)	4% (inactive)	-9.57% (inactive)	-10.4% (inactive)	-2.79% (inactive)	94.4% (inactive)	90.3% (inactive)	0.795% (inactive)	4.5% (inactive)
COCCn1c(=N)c(C(=O)NCCc2ccccc2)cc2c(=O)n3cccc(C)c3nc21	63.5	69% (inactive)	63.5% (inactive)	86.6% (inactive)	92.5% (inactive)	15.7% (inactive)	76.8	92.5	-0.38% (inactive)	-8.83% (inactive)	1.32% (inactive)	-10.6% (inactive)	-4.45% (inactive)	66.8% (inactive)	68.5% (inactive)	0.64% (inactive)	0.2% (inactive)
COc1ccccc1S(=O)(=O)Cc1ccc(C(=O)N2CCN(c3ccccn3)CC2)o1	101	84.5% (inactive)	101% (inactive)	87.8% (inactive)	88.9% (inactive)	6.81% (inactive)	82.1	88.9	-3.47% (inactive)	-1.97% (inactive)	-6.28% (inactive)	-10.3% (inactive)	-1.97% (inactive)	92.8% (inactive)	85.1% (inactive)	0.76% (inactive)	0.78% (inactive)
